Assay results as given in PMC13494018.

molecular target: VTCN1, Q7Z7D3
Sequence (Q7Z7D3 whole entry): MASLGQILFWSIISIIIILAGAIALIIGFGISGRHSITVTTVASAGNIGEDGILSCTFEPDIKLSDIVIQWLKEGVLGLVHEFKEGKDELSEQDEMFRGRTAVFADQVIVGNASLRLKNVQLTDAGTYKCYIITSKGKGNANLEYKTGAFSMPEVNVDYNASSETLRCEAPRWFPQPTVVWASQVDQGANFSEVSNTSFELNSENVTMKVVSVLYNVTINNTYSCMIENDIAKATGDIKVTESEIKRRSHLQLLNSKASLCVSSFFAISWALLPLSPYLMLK

Binder	binding in a display sort
d3r1_design_ppi_688_dldesign_0_cycle1_af2pred (protein) AVENAKKAAEQATKALKAYATEEEKEEAEKKGKEFKKLAEEAKADPSKAEEVLNKLLKEAKEYDKKLEEKEKKEKEE	not found (inactive)
d3r1_design_ppi_728_dldesign_0_cycle0_af2pred (protein) SLKESVDKKVEKLKEEAKKLAKYDPELAKKAIEYAEKAKKAKTLEEAGKYANKASEYIEEAEKKAKEKKEEEAK	not found (inactive)
d3r1_design_ppi_728_dldesign_0_cycle1_af2pred (protein) DIRENIKKLAKELKKEAEKLSEYDPELAKKAIEYAKKAEAAKTAEEAAKYATKAAEYVEKAEELAKKKKEELEK	not found (inactive)
d3r1_design_ppi_729_dldesign_0_cycle0_af2pred (protein) DEEKKAKEAAEEAIKAKEKLGTGKEVKKTADEAFAAAKKATPEQAKALYKKLLEWFKEEKAKAEAEIAAA	not found (inactive)
d3r1_design_ppi_734_dldesign_0_cycle0_af2pred (protein) SSEEELKLLTGKNALEILPEILKEAEKLLKEAKKTGDKEKLKEAIKQAENAIAAAKAAAIVDPKKAEEYKKKAEKLKKEAEKLL	not found (inactive)
d3r1_design_ppi_851_dldesign_0_cycle0_af2pred (protein) DEVKKLLEEAKKLAEKAEELAKKGGSVEEVEKAAEKAQEAAVKAIKLAAKTEDGEKLTKEAGKYAQKATQAAAEAKEKAKKEA	not found (inactive)
d3r1_design_ppi_859_dldesign_0_cycle1_af2pred (protein) ESELLKQVAEAVQQAVKAALKDPEEAKKVVEKALELDAEKAIEVAKSLAEAYKIAGNEEKAAAAKKVAELLEKLSKERK	not found (inactive)
d3r1_design_ppi_891_dldesign_0_cycle1_af2pred (protein) AEEALKEEMVKKAKEVAEKAAKAGYPEEAKQAAKAGAAFAPEKGEEIKKYAEEEIKKAEKEKEEKKKKEKEKKE	not found (inactive)
d3r1_design_ppi_897_dldesign_0_cycle0_af2pred (protein) MEAKEKVKKLTEEAIKYAEEAGDKETAEEAKKGGEALLAGAKEAEELAKKNPVAGASLQEAVIKSAELFAKSIKEEVEKKK	not found (inactive)
d3r1_design_ppi_897_dldesign_0_cycle1_af2pred (protein) MEALKAVEEKMKEAIEYAKKAGDEELAKEAEKRRKALLAGAERAVEVAKKNPVAGASLAQAVIKSAELASEYFKELVEKKK	not found (inactive)
d3r1_design_ppi_981_dldesign_0_cycle1_af2pred (protein) MEEFAKEMEKWSEEAAKKYEEAKELAKKDPKEGVKVLEEAIKELEEKAKEYEKKGPYGKNIAKALNWLAKKFKELKKKIEAS	not found (inactive)
d3r1_design_ppi_985_dldesign_0_cycle1_af2pred (protein) EEAEKLLKEIKEKSEKAIKLAEEGKIEEAEKELQEALKIAQELAKKYPEAAPEAAKIVNKAATELEKKKEEQKKKLE	not found (inactive)
d3r1_design_ppi_994_dldesign_0_cycle0_af2pred (protein) MEELEKVAKKILKEAKKRAEEAAKKGAESENGEEVFTKGLQETLEKASEEAEKAGLPDELAVKVLKEIVKYGNEVKKAALAARA	not found (inactive)
d4r1_design_ppi_33_dldesign_0_cycle0_af2pred (protein) SEEEEKNAENLKKAAEELEKIAEEGIKKGASVEEIKKKLEEKGKEFAKKYPKNAKSYLELAKIVAKEAEKKLK	not found (inactive)
d4r1_design_ppi_77_dldesign_0_cycle0_af2pred (protein) MKEKEEALKEAKKHLKEAEKLAEEAEKNGKGDELFSKLGKHLQEAAKYAEKNKENQEEINKELQKVAKKARDAILKVQKAR	not found (inactive)
d4r1_design_ppi_77_dldesign_0_cycle1_af2pred (protein) MKEEEKALEKANEYIEKAEELAKKALENGEGDEVFSEAGKLLEKAVEEAEKNKENREEILKRVQEVRDLLREAVLKRLKAE	not found (inactive)
d4r1_design_ppi_104_dldesign_0_cycle0_af2pred (protein) MSIEERLEELEKRLTEETKKEAEENLKRLEEVAKELAELDPELAPEAKKALEEAKKLFEDPEKIFEAAALARESLEEFEKRLKELKE	not found (inactive)
d4r1_design_ppi_104_dldesign_0_cycle1_af2pred (protein) MSIEERLEELEKRLYEEIKKKAEEYLEELEKESEKLAKLDPSLAEEAKKKYEEAKELYKDPETVYLSKSHAEENLEEVKKKIKELES	not found (inactive)
d4r1_design_ppi_144_dldesign_0_cycle0_af2pred (protein) DEETKKAVEEAKKAAKEAEEIAKKYPELKPLAEQAKKAAKYAEKYAKENPIAAKNAMKATKAIAEEMKKLA	not found (inactive)

Binder	binding in a display sort
d4r1_design_ppi_144_dldesign_0_cycle1_af2pred (protein) DEEVKKAAKEAKEAAKEAEKLAKKDKSLKPLAEQAKKAAKYAEYYTKINPTLALNAAKAAKKIYEEMKKLA	not found (inactive)
d4r1_design_ppi_171_dldesign_0_cycle0_af2pred (protein) MEKIEEANKLLKKALELLKEVGEEYYKKVMEAIKTEGIDAAVEKAKEIAKELKKKDKEKGKIAEEAYKNLEKAKELIKEIYEE	not found (inactive)
d4r1_design_ppi_171_dldesign_0_cycle1_af2pred (protein) MKEIEEAQKKYKEALEKLKEVGEEYYQAVLDAIKNKGIEEAVKTAEKLAKELEKEDPEKGKKAKEAAELLKEAKKLIEKVRKE	not found (inactive)
d4r1_design_ppi_174_dldesign_0_cycle0_af2pred (protein) SMEEKEAAEKMKELNEIAYEEYERVVKEGTEEAAREAMRRIMEKAKEHPYKETALKYVEVTLKHLKEEVSPEAAKAAEEELKRELA	not found (inactive)
d4r1_design_ppi_219_dldesign_0_cycle1_af2pred (protein) AAEAEEYRKKAAEYIQELQELKTEIKATGTEEQAKKADEIWEEYKKKVKEAKEKYKDGTDLELAKALYKIAKENYEKLKELKE	not found (inactive)
d4r1_design_ppi_310_dldesign_0_cycle0_af2pred (protein) MEAIEEMRKKKEEAIKEAEESNPEEGAKIMEEAMKEIQEIANKAIKSSSSEEAKKILEEHEKLVEELEKKKEELKKKAEEEKK	not found (inactive)
d4r1_design_ppi_339_dldesign_0_cycle0_af2pred (protein) SEKAEKAAKEAEEEAKKAKELAKEAAKLSPSYAAAFKKLAEAFKKAAKLLKEDYEKGLKEFKELKKSFELAKKAAAKAKAAAAA	not found (inactive)
d4r1_design_ppi_339_dldesign_0_cycle1_af2pred (protein) AEEAEKAAKEAEEKAKEAEELAKEAAKLHPTYAQAFELLAKAFKKAAELLKKDYKEGKKYFEELKESFERAKKALAIAKKEKAA	not found (inactive)
d4r1_design_ppi_352_dldesign_0_cycle0_af2pred (protein) AAAEQNAKNLKEAEKAKKEAEEAKKLAKEDVAKGAEKLTEAAKKLAEIYEKASPEIQPYVAKELQEVAKAAQEAIKAKLEKDAA	not found (inactive)
d4r1_design_ppi_425_dldesign_0_cycle1_af2pred (protein) AAEAAAAAEKAAAAAGEKAGKAAAEHVAAGAKAGTLPQAVQDVLEQTSELKYKGDEVAAKAAYEAAREAAKAARAAA	not found (inactive)
d4r2_design_ppi_0_dldesign_0_cycle1_af2pred (protein) VAKELAKKFQKAIEALFEASTIEEVPEARAKVKEARKIAREGVENPETAKEKLEEGVKLVEKKAKEMEEKKKKEEEEKLK	not found (inactive)
d4r2_design_ppi_24_dldesign_0_cycle0_af2pred (protein) KKEEEEKEKLKNFAKQASGKAEALSDQLKDVAEKTGSEELKEKAKKLEELGKEAEKNPELGKKKEEEAKKVHKEGKEYYKAKK	not found (inactive)
d4r2_design_ppi_24_dldesign_0_cycle1_af2pred (protein) SMEKEKEEELKNYAKQVAGKAFTYSDQLKEVAEKTGLEELKEKAEELEKLGKEALENPEKAKEYEAKAKEVFKEGRELYKKAK	not found (inactive)
d4r2_design_ppi_27_dldesign_0_cycle0_af2pred (protein) SEEEKKKKEAEKKVEEAKKKLEEAKKFAKEGKKEEGAKKLEEVAKELDEKADEFFASGSEEYREAGAKLGSLSIRAKLYAEGLKAK	not found (inactive)
d4r2_design_ppi_27_dldesign_0_cycle1_af2pred (protein) GKEKEEKEKAEKIVEEAKKELEEAKEYGKKTTKEEGAEKLEEVAKKLKEKAEEFLATGKEEWKHAGAKLESLAIRAELYAKGLRRE	not found (inactive)
d4r2_design_ppi_34_dldesign_0_cycle0_af2pred (protein) SGAGQAKMERNAALSSLRAAKANPALAEIAAEDAIEAAKRALAVPEASPEVKEEAERVRKEAEAVGAAAKAAKAA	not found (inactive)
d4r2_design_ppi_48_dldesign_0_cycle1_af2pred (protein) DFTAKAAAQAKKYKAEAKANAADPEKVGEVLAKALKAANEAKEAGNPAAAAALKAAADEILKINRESLLKEET	not found (inactive)
d4r2_design_ppi_49_dldesign_0_cycle0_af2pred (protein) GKIEELKKKLKEAEKKLEEAKEKLNKAKAEAESYRIRAEANKENKEKYLKKAEEIEKEEIEKAKKEIEEYEKEKKEAEKKLKEAKE	not found (inactive)
d4r2_design_ppi_53_dldesign_0_cycle1_af2pred (protein) EEAKARAEKAFARAKALKARAKELKAKGEELFANAPELGEESLKRGKVYKLQAEQYEARAEEAEALGKELAAA	not found (inactive)
